BoNT A protease – BoNT A light chain protease inhibition; AID 588499; 0.17% of 360,000 active; inhibition, % at 10 µM; multiplex microsphere protease substrate cleavage, flow cytometry; note: plate controls were buffer without enzyme for full effect and enzyme alone for no effect
BoNT F protease – inhibitors of Botulinum neurotoxin F light chain protease; Multiplex microsphere protease cleavage assay, flow cytometry; inhibition, % at 10 µM; 0.22% of 360,000 active; AID 588497; in the data active = inhibition above about 35%, passing the limit was not always enough; inconclusive = no clear call, values can overlap the other calls; note: plate controls were buffer without enzyme for full effect and enzyme alone for no effect
DUSP3 inh – inhibitors of human VHR1 phosphatase (DUSP3); P51452; recombinant VHR phosphatase, pNPP absorbance; inhibition, % at 13.3 µM; 0.52% of 290,000 active; AID 1654; in the data active = inhibition above about 50%
SARS 3CLpro inh – SARS-CoV 3CLpro protease inhibition | P0C6X7 | recombinant SARS-CoV 3CLpro, quenched FRET peptide cleavage | inhibition, % at 6 µM | 0.14% of 290,000 active | AID 1706; in the data active = inhibition above about 12%
Anthrax LF inh2 – blocks Bacillus anthracis lethal factor protease; inhibition, % at 10 µM; P15917; AID 588501; multiplex microsphere protease cleavage assay, LF; 0.12% of 360,000 active; note: plate controls were buffer without enzyme for full effect and enzyme alone for no effect
Bead autofluor – flagged as autofluorescent in microsphere protease counterscreen. compound autofluorescence counterscreen, microsphere flow cytometry; stronger effect = higher value. fluorescence intensity (test concentration not listed). 3.1% of 360,000 active; in the data active = fluorescence intensity above about 16000; inconclusive = no clear call, values can overlap the other calls
* = called active by the depositor; ? = inconclusive; . = not tested or not shown. Shown are actives, neighbours in structure and some others; about 3.9% of the full set was active somewhere. Cut-off read from the data, not from the text of the source, unless noted: active = inhibition above about 30%; inconclusive = no clear call, values can overlap the other calls; inactive = below that.

SMILES	BoNT A protease	BoNT F protease	DUSP3 inh	SARS 3CLpro inh	Anthrax LF inh2	Bead autofluor
CCCc1cc(=O)oc2cc(OCC(=O)NCC(O)c3ccccc3)ccc12 (configuration not stated)	-0.4	2.2	52.7*	-4.4	0.0	5462
Cc1cc(C(=O)N/N=C/c2ccco2)n[nH]1	0.3	-3.0	13.9	1.1	-1.6	1988
Cc1ccc(C(O)c2ncc(-c3ccc(F)cc3)[nH]2)c(C)c1 (configuration not stated)	-0.3	-1.8	.	.	-5.3	3983
O=C(O)CCCC(=O)OCCc1cc2ccccc2c(=O)o1	-0.2	-9.0	.	.	-3.9	4112
Cc1sc(NC(=O)CSc2ncn(-c3ccccc3)n2)nc1-c1ccccc1	0.6	-0.3	16.1	2.9	-1.3	16319*
Cn1c(=O)n(Cc2ccccc2)c(=O)c2c1nc1n2CCCN1Cc1ccccc1	-0.6	-29.0	14.6	-2.7	-2.2	4922
Cc1ccc(C2NC(=O)c3c(sc(C)c3C)N2)c(O)c1 (configuration not stated)	2.2	2.3	51.2*	-2.4	0.4	9326
CC(C)(C)NC(=O)CSc1nsc(SCC(=O)NC(C)(C)C)c1C#N	-2.1	0.3	41.4	0.6	-3.0	17119*
CCCS(=O)(=O)NC(=O)C1(C)CCCN(C(=O)c2cccc(Cl)c2)C1 (configuration not stated)	0.1	-3.3	.	.	-5.3	3555
CC(C)(C)OC(=O)N1CCCC1C(=O)N1CCc2ccccc21 (configuration not stated)	?	14.4	-13.7	1.2	-24.6	16582*
O=C(CSc1nc2ccc([N+](=O)[O-])cc2[nH]1)NCCc1ccccc1	6.1	3.2	32.7	2.5	-2.1	20820*
Cc1cc(S(=O)(=O)NCC(=O)O)ccc1F	0.3	-10.1	-7.9	-8.0	-2.9	4698
O=C(CN1CCSCC1)N/N=C/c1ccccc1F	-0.4	-2.1	16.1	-4.4	-0.5	23296*
CC(NC(=O)c1csc2ccccc12)C1CCCO1 (configuration not stated)	?	-4.2	8.3	1.3	1.0	16909*
O=C1Nc2ccccc2/C1=N/N=C/c1ccc(-c2ccc([N+](=O)[O-])cc2)o1	-0.7	0.6	53.7*	-0.2	-3.5	4073
COC(=O)c1cccc(COC(=O)c2ccc(CS(=O)(=O)c3ccc(C)cc3)cc2)c1	0.9	-4.2	18.8	4.0	4.4	9419
O=C(Nc1ccc(C(=O)O)cc1)/C(=C\C=C\c1ccccc1)NC(=O)c1ccccc1Br	2.1	4.7	7.7	8.6	-2.2	4073
CC(=O)c1ccc(OCCCC(=O)NCCc2ccc(C(F)(F)F)cc2)cc1	0.1	2.1	-7.2	-4.7	4.7	3533
O=C(Cn1cnc2ccccc21)NCc1ccccc1	1.4	2.5	6.3	3.1	-11.7	21986*
O=C(Cc1cccs1)N1CCN(C(=O)C2CCCO2)CC1 (configuration not stated)	-0.5	-16.0	-4.9	4.6	0.4	11286
Cc1nc(CCNC(=O)C2CCC(=O)N(CCc3cccc(F)c3)C2)sc1C (configuration not stated)	-0.8	-7.7	-1.9	0.2	-6.8	6170
Cc1n(CC(O)COCc2ccccc2)c2ccccc2[n+]1C (configuration not stated)	-2.0	-0.7	32.7	0.0	-1.6	23714*
CC(=O)c1sc(-c2ccccc2)nc1C	0.4	-3.1	-10.6	0.8	1.3	4340
O=C(N/N=C\c1ccc(F)cc1)c1cc(OCC(F)(F)F)ccc1OCC(F)(F)F	-0.6	-3.8	40.8	-3.5	-8.5	4600
O=C1C2CCCN2C(=O)N1CCCN1CCN(c2ccc([N+](=O)[O-])cc2)CC1 (configuration not stated)	-2.7	46.5*	0.1	4.0	12.1	3813
SMILES	BoNT A protease	BoNT F protease	DUSP3 inh	SARS 3CLpro inh	Anthrax LF inh2	Bead autofluor
CS(=O)(=O)N(CC(=O)N1CCN(c2ccc(F)cc2)CC1)c1ccc(F)c(Cl)c1	?	-3.6	26.1	2.8	-3.7	24225*
CCn1nc(C(=O)OCC(=O)N(CCC#N)c2ccccc2)c2ccccc2c1=O	-0.1	0.7	.	.	-4.3	3742
O=C(NCc1ccccn1)Nc1cccc(NC(=O)NCc2ccccn2)c1	-1.7	-2.6	-1.0	-0.7	-0.4	22604*
O=C(OC1CCN(c2ncc(C(F)(F)F)cc2Cl)CC1)c1ccccc1	0.7	-0.2	20.0	-0.6	-2.7	22198*
COc1cc([N+](=O)[O-])c(C)cc1NC(=O)c1ccc(OC)c(OC)c1	0.1	2.2	.	.	-4.4	3578
Fc1ccc2c(c1)C(c1ccc(N3CCOCC3)cc1)=NNC(c1cccs1)=N2	?	3.3	6.2	-0.8	-2.4	19055*

Assay outcomes: PubChem BioAssay, several laboratories
